NADH enzymes = inhibition of NAD/NADH coupling enzymes, library profiling; coupled PK/LDH NADH assays, four targets; IC50, µM (highest dose often 10 µM), inactives show top-dose inhibition; 65,000 compounds, 0.02% hits; AID 774;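 active means single-dose screening hits from any of four coupled enzyme assays that gave an IC50 when retested across doses; inconclusive means no clear call, values can overlap the other calls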;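 further: the DPM-DC format reads NADH fluorescence rather than 340 nm absorbance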
DPM-DC inhibit = inhibitors of Streptococcus pneumoniae diphosphomevalonate decarboxylase; 65,000 compounds, 0.49% hits; calls only at 10 µM; AID 556; purified DPM-DC, PK/LDH coupled NADH fluorescence;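 active means the 320 compounds with the highest percent inhibition in the single-dose primary screen, excluding strongly autofluorescent ones, cut at about 32% in these data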;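 further: kinetic rate of NADH fluorescence loss reporting ADP formed by the decarboxylase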
Fluor 339 460 = intrinsic fluorescence of library compounds, ex339/em460 – biochemical, MLSMR library, data from DPM-DC assay, artefact control, profiling panel. AID 709. fluorescence fold increase at 10 µM. compound autofluorescence, ex339/em460 nm, NADH buffer; hits give high values; 1 = no-compound wells, NADH background. 65,000 compounds, 5.5% hits;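 active means at 10 µM, mean starting fluorescence two-fold or more over control wells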;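 further: signal is the first read of a kinetic run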
Spn MK inh = blocks S. pneumoniae mevalonate kinase; inhibition, % at 10 µM; purified MK, PK/LDH-coupled NADH absorbance 340 nm; 65,000 compounds, 0.48% hits;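 active means ranked among the strongest by inhibition in the single 10 µM screen, a fixed top-ranked set picked for dose follow-up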
Spn PMK inh = inhibitors of Streptococcus pneumoniae phosphomevalonate kinase; purified PMK, PK/LDH-coupled NADH absorbance 340 nm; inhibition, % at 10 µM; 65,000 compounds, 0.49% hits;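 active means top-ranked compounds by inhibition in the single 10 µM screen, taking a fixed number of the strongest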;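 further: 0% = full reaction with DMSO carrier and 100% = background rate without enzyme reaction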
Numbers without * were called inactive; i = inactive; ? = inconclusive; · = not tested or not shown; + = active, no number. Most compounds without a hit are left out; they make up all but 6.6% or so of the library.

SMILES | NADH enzymes | DPM-DC inhibit | Fluor 339 460 | Spn MK inh | Spn PMK inh
CN1C(=O)CSc2ccc(NC(=O)NCCC3=CCCCC3)cc21 | 7% | i | 1 | 13 | 2
CCn1c(COc2ccccc2C)nnc1SCC(=O)N1CCCCC1 | 9% | i | 1.1 | 1 | 27*
CCC(C)NC(=O)CSC1=Nc2ccccc2C2=NC(CC(=O)NCc3ccccc3)C(=O)N12 (stereo unspecified) | 6% | i | 2.1* | 11 | 14
COc1cccc2c1OC1(C)CC2/C(=C(\C)O)C(=O)N1 (stereo unspecified) | 4% | i | 1.1 | 6 | 6
CC1(C)Cc2cccc(OCC(=O)N3CCN(S(=O)(=O)c4ccccc4)CC3)c2O1 | 6% | i | 1 | 0 | 17
O=c1cc(-c2ccco2)oc2ccc(Cl)cc12 | 2% | · | 2.4* | 7 | 5
COc1ccccc1-c1c(C)oc2c(CN3CCN(C)CC3)c(O)ccc2c1=O | 10% | · | 2.4* | 11 | 8
Cc1c(Cl)cccc1NC(=O)c1cc(C2CC2)on1 | 10% | i | 1 | 10 | 12
CCN(C(=O)c1coc(=O)c(Br)c1)c1ccc2c(c1)OCO2 | 7% | · | 3.4* | 0 | 13
COc1ccc(NC(=O)c2oc3ccccc3c2C)c(OC)c1 | 2% | i | 1.1 | 4 | 0
C=CCn1c(SCC(=O)Nc2nnc(CC)s2)nnc1-c1ccco1 | 8% | i | 1.1 | 8 | 17
O=C(CN1C(=O)c2ccccc2C1=O)Nc1ccc(-c2nc3ccccc3o2)cc1 | 5% | i | 1.2 | 3 | 12
CCOC(=O)COc1ccc2cc(C(=O)OCC)c(=O)oc2c1 | 5% | · | 2.3* | 4 | 5
Cc1cc(C)c2c(c1)-c1cc(C)nn1C(c1ccc3c(c1)OCO3)N2 (stereo unspecified) | 6% | i | 2.7* | 4 | 5
O=c1oc2c(CN3CCCCC3)c(O)ccc2cc1-c1nc2ccccc2[nH]1 | 8% | · | 4* | 12 | 4
O=C1CS/C(=N\C(=O)N2c3ccccc3Sc3ccccc32)N1 | 3% | i | 1 | 2 | 0
O=C(Cn1nc(Cl)nc1Cl)c1cc2ccccc2oc1=O | 12% | i | 2.2* | 8 | 13
O=C(CCNc1cccc(Cl)c1)c1ccco1 | 5% | i | 1.1 | 10 | 6
COc1ccc2cc(C#N)c(SCC(=O)N3CCCC3)nc2c1 | 6% | i | 1.8 | 0 | 1
CCn1c2ccccc2c2nc3cc(OC)c(OC)cc3nc21 | 26% | + | 2.7* | · | 11
Cc1cnn(-c2ccc3nnc(-c4ccc(Br)cc4)n3n2)c1 | 11% | i | 1.6 | 3 | 22
CCCCc1nc(SCC(=O)Nc2ccc(S(N)(=O)=O)cc2)n[nH]1 | 5% | i | 1.1 | 3 | 12
CCOC(=O)c1[nH]c(C)c(C(=O)OCC)c1C | 0% | i | 1.1 | 0 | 0
c1ccc2c(c1)[nH]c1c(N3CCSCC3)ncnc12 | 10% | · | 0.21 | 5 | 14
CC(C)n1c(=NC(=O)c2ccco2)c(C#N)cc2c(=O)n3ccccc3cc21 | 2% | · | 2.9* | 2 | 9
SMILES | NADH enzymes | DPM-DC inhibit | Fluor 339 460 | Spn MK inh | Spn PMK inh
CCOC(=O)c1[nH]c2ccc(OC)cc2c1NC(=O)CCN1CCc2ccccc2C1 | 5% | · | 2.3* | 6 | 4
COc1ccc(-c2cn3c(C)c(C(=O)Nc4cc(NC(C)=O)ccc4OC)sc3n2)cc1 | 4% | · | 3.4* | 2 | 17
Cn1c(-c2nonc2NC(=O)c2ccc(C(C)(C)C)cc2)nc2ccccc21 | 11% | i | 2.6* | 0 | 10
OCCCc1nc2n(n1)C(c1cccs1)C=C(c1ccccc1)N2 (stereo unspecified) | 9% | · | 2.1* | 9 | 9
Cc1csc2ncc(C(=O)NC(C)c3ccccc3)c(=O)n12 (stereo unspecified) | 6% | · | 2.1* | 8 | 4
COC(=O)c1cc(Br)c(=O)n(-c2ccc(C(C)=O)cc2)c1 | 4% | i | 1.1 | 3 | 9
CC(C)OCCCNc1ncnc2c1[nH]c1ccccc12 | 11% | i | 2.6* | 11 | 14
Cc1occc1-c1nnc(SCC(=O)N2CCCc3ccccc32)n1Cc1ccco1 | 8% | i | 1 | 5 | 12
CCCn1cnc2c(c1=O)c1nc3ccccc3nc1n2CCC1=CCCCC1 | 8% | i | 2.3* | 11 | 11
c1ccc2c(c1)[nH]c1c(N3CCCC3)ncnc12 | 10% | i | 1.4 | 13 | 13
CC(C)CN(C(=O)COC(=O)c1cc2c(s1)CCC2)C1CCS(=O)(=O)C1 (stereo unspecified) | 6% | i | 1.5 | 0 | 17
COc1ccc(N2CC(C)Cn3c2nc2c3c(=O)[nH]c(=O)n2C)cc1 (stereo unspecified) | 7% | i | 1.1 | 10 | 11
CCC(=O)Nc1ccc2oc(-c3ccccc3Br)nc2c1 | 7% | i | 1.9 | 8 | 6
Cn1cc(-c2nc3ccccc3[nH]2)c2ccccc21 | 1% | · | 2.1* | 3 | 0
CCOc1nc(-c2ccc(OC)cc2)ccc1-c1noc(C)n1 | 7% | · | 3.8* | 6 | 8
O=C1CCN2C=Nc3cccc4ccc1c2c34 | 3% | · | 3.2* | 0 | 5
Cc1cccc(N2CCN(C(=O)Cn3sc4nc(C)cc(C)c4c3=O)CC2C)c1 (stereo unspecified) | 9% | i | 1.2 | 14 | 0
CCNC(=O)c1cc2c(=O)n3cccc(C)c3nc2n(Cc2ccc(C)cc2)c1=N | 9% | · | 3.8* | 7 | 11
CCN1CCN(C(=O)c2cn(CCOC)c(=O)c3c2c2ccccc2n3C)CC1 | 7% | i | 2.8* | 0 | 11
CCCNc1ncccc1C(N)=O | 6% | · | 3.4* | 2 | 10
Cc1cc2nc(-c3ccc(SCC(=O)N4CCN(C(=O)c5ccco5)CC4)nc3)[nH]c2cc1C | 9% | · | 4.4* | 11 | 7
COc1cc2c(cc1OC)-c1cc(NC3CCCCCC3)nc(=O)n1CC2 | 9% | · | 3.3* | 8 | 9
COc1cccc(-c2cc(C(=O)Nc3ccccc3SC)no2)c1 | 5% | i | 1.4 | 4 | 10
COc1ccc(C)cc1NC(=O)c1cnc2scc(C)n2c1=O | 5% | · | 2.1* | 0 | 9
CCOC(=O)c1[nH]c2ccc(OC)cc2c1NC(=O)CCN1CCC(C)CC1 | 1% | · | 2.5* | 0 | 1
SMILES | NADH enzymes | DPM-DC inhibit | Fluor 339 460 | Spn MK inh | Spn PMK inh
c1ccc2[nH]c(SCc3ccc(-c4nnco4)cc3)nc2c1 | 5% | i | 1.1 | 2 | 14
CCN(Cc1cc2cc(OC)ccc2[nH]c1=O)C(=O)c1ccncc1 | 5% | i | 1.8 | 3 | 9
Clc1ccc(-c2nnc3sc(-c4ccc(Br)o4)nn23)cc1 | 4% | i | 2.2* | 11 | 14
Cc1cc(N2CCCC2)n2nc(C)nc2n1 | 4% | i | 1.1 | 6 | 5
COc1ccc(C)cc1Nc1cc(C)nc2ncnn12 | 6% | i | 1.1 | 6 | 12
O=C(CNC(=O)c1cccs1)NCCN1CCN(c2ccccc2F)CC1 | 5% | i | 1 | 8 | 25*
CCN(CC)CC(=O)Nc1c(C)cc(C)cc1C | · | · | 1.1 | 8 | ·
CCOc1ccc2cc(C#N)c(SCC(=O)NC(C)CC)nc2c1 (stereo unspecified) | 5% | i | 3.2* | 5 | 0

High-throughput results deposited in PubChem by SRMLSC.
